Pf growth 96h: P. falciparum growth inhibition at 96 hour, primary screen for plastid delayed-death inhibitors. P. falciparum luciferase reporter growth, 96 h. Potency, µM (doses to about 28.7 µM), for the others: at the highest dose activity change, negative = inhibition, actives largely listed as inhibitors. 320,000 compounds, 6.9% hits; note: potency is the fitted concentration of half-maximal effect
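Two parasite generations (96 h, 37 C, 5% CO2) of compound exposure in infected erythrocytes (0.05% parasitemia, 2% hematocrit). Luciferase-reporter P. falciparum; decreased luminescence indicates inhibited growth, aimed at apicoplast-acting delayed death.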
HCMV antiviral: human cytomegalovirus inhibition | HFF cells, HCMV-luciferase reporter, 72 h; active compounds read low | activity change, negative = inhibition, % at 57.5 µM | 410,000 compounds, 4.5% hits | AID 1259415; in the data active = activity change below about -60%; inconclusive = no clear call, values can overlap the other calls; inactive = above about -39%
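Two compound doses tested in HFFs infected with HCMV-luciferase, MOI 1 PFU/cell, 72 h at 37C. Lysate luminescence read with OneGlo; data normalized against buffer-only and 10uM Salinomycin inhibitor controls.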
HCV inhibitor: blocks hepatitis C virus; Huh7.5.1 HCVcc-Cre infection, luciferase reporter, 44 h; Potency, µM (series often up to 41.8 µM), inactives show at the top dose activity change, negative = inhibition, hits mostly inhibitors; 340,000 compounds, 3.4% hits; AID 651820; note: potency is the fitted concentration of half-maximal effect
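Cells (1,000/well) were plated 4 h before compound, then infected with HCVcc-Cre virus (~0.5 moi). After 44 h further culture, infection was read as luciferase luminescence following a 15 min substrate incubation at room temperature.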
Pf growth 48h: inhibits P. falciparum growth in the first generation, 48 h; 310,000 compounds, 5.9% hits; Potency, µM (doses to about 28.7 µM), for the others: at the top dose activity change, negative = inhibition, most hits filed as inhibitors; P. falciparum luciferase growth in erythrocytes, 48 h; note: potency is the fitted concentration of half-maximal effect
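A one-generation exposure of luciferase-tagged malaria parasites in RPMI 1640/Albumax erythrocyte culture, 37 C and 5% CO2. Inhibition is inferred from decreased luminescence after adding detection reagent.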
Starred values were filed as active, the others as inactive. Sampled rows, rich in hits. Any-hit rate of the full collection: about 13%. Unless noted, calls come from the whole dose curve; as a rule, active = well fitted inhibition curve with a large enough effect; inconclusive = small, poorly fitted or top-dose-only effect, or another doubt; inactive = no such curve, though single readings can be large or run the other way. % is set by controls: 0 for no effect and ±100 for the full control effect.

Screening CO[C@@H]1[C@@H](OC2OC(C)C(OC3CC(C)(O)C(OC(=O)CC(C)C)C(C)O3)C(N(C)C)C2O)[C@@H](CC=O)C[C@@H](C)C(=O)/C=C\C2O[C@H]2C[C@@H](C)OC(=O)C[C@H]1OC(C)=O (some centres not stated) returned Pf growth 96h 0.76µM* and Pf growth 48h 6.7µM*.
Screening Cc1ccc(-c2cc(C(F)F)n3ncc(C(=O)N4CCC5(CC4)OCCO5)c3n2)cc1 returned Pf growth 96h inconclusive, HCMV antiviral 19 and HCV inhibitor inconclusive.
`CCOc1cc(/C=N/OC(C)=O)ccc1OCc1ccccc1` gave Pf growth 96h 10µM*, HCMV antiviral 2, HCV inhibitor inconclusive and Pf growth 48h 27%.
COc1ccc(-n2nccc2-c2nn(-c3cccc(OC)c3)c(=O)n(C)c2=O)cc1 was read as Pf growth 96h -6%, HCMV antiviral 3 and HCV inhibitor -12%.
Screening CCc1cccc(NC(=O)CCc2c(C)nc3c(c2C)c(=O)n(C)c(=O)n3C)c1 returned HCMV antiviral -18.
`CCCC1NC(=S)N(C2CCCCC2)C1=O` (configuration not stated) gave Pf growth 96h 2.9µM*, HCMV antiviral 14, HCV inhibitor 4% and Pf growth 48h 0%.
`CN(C)CCNC(=O)c1cccc(-c2cc(NC=O)c3ncc(-c4cccc(C(F)(F)F)c4)n3c2)c1` gave HCMV antiviral -61*.
Screening CO/N=C(\C(=O)N[C@@H]1C(=O)N2C(C(=O)[O-])=C(C[n+]3cccc4c3CCC4)CS[C@H]12)c1csc(N)n1 returned Pf growth 96h -24% and Pf growth 48h -18%.
`CCOc1ccccc1-c1nc(-c2ccc(NC(=O)Cc3ccccc3OC)cc2)no1` gave Pf growth 96h 3.7µM*, HCMV antiviral 23, HCV inhibitor inconclusive and Pf growth 48h 13µM*.
CCC(Sc1nc2c(sc3ccccc32)c(=O)n1CCCC(=O)NC1CCCC1)C(=O)Nc1cccc(OC)c1 (configuration not stated) was read as HCMV antiviral -8.
Screening Cc1ccc(S(=O)(=O)C2(C(=O)Nc3ccc(Cl)c(C(F)(F)F)c3)CC2)cc1 returned HCMV antiviral -11.
For COc1ccc2c(c1)c1c(c(=O)n(-c3cc(Cl)ccc3C)c(=O)n1Cc1ccc(F)cc1)n2C the results were HCMV antiviral 0.
For COc1ccc(Cl)cc1NC(=O)c1cc(-c2cc(C)ccc2O)n[nH]1 the results were Pf growth 96h 2.3µM*, HCMV antiviral -29, HCV inhibitor -25% and Pf growth 48h 1.9µM*.
For O=C1CC(c2ccccc2)CC(O)=C1C=Nc1ccc(O)cc1 (configuration not stated) the results were Pf growth 96h 13µM*, HCMV antiviral inconclusive, HCV inhibitor -8% and Pf growth 48h 19%.
For CCOc1ccc(NC(=O)CSc2nc3c(c(=O)n2C)SC(C)C3)cc1 (configuration not stated) the results were Pf growth 96h 7.4µM*, HCMV antiviral inconclusive, HCV inhibitor inconclusive and Pf growth 48h 13µM*.
Screening CN1c2ccccc2C2(C)CCCC3=Cc4cc([N+](=O)[O-])cc([N+](=O)[O-])c4OC312 (configuration not stated) returned Pf growth 96h inconclusive, HCMV antiviral -60*, HCV inhibitor 2% and Pf growth 48h 5.9µM*.
O=C(CNC(=O)c1ccccc1)N/N=C/c1cccs1 was read as Pf growth 96h inconclusive, HCMV antiviral inconclusive, HCV inhibitor 14% and Pf growth 48h 44%.
Screening COc1ccc(CNC(=O)c2ccc3c(c2)nc2n3CCCCC2)cc1 returned HCMV antiviral 61.
`Cc1ccc(S(=O)(=O)c2nnn3c2nc(NC(C)C)c2sccc23)cc1` gave HCMV antiviral 1.
COc1cccc(C(=O)N2CCC2(C)C(=O)NC(C)C)c1 (configuration not stated) was read as HCMV antiviral -36.
CCc1cc2c(=O)n(Cc3ccco3)c(SCc3c(C)noc3C)nc2s1 was read as Pf growth 96h inconclusive, HCMV antiviral 75, HCV inhibitor 10µM* and Pf growth 48h inconclusive.
`O=S(=O)(c1ccc2ccccc2c1)N1CCN=C1SCc1cccnc1` gave Pf growth 96h 4%, HCMV antiviral -17, HCV inhibitor 19% and Pf growth 48h 13%.
Cc1cc(C)nc(N/C(=N\S(=O)(=O)Cc2ccccc2)Nc2ccc(F)c(Cl)c2)n1 was read as Pf growth 96h 9.3µM*, HCMV antiviral -7, HCV inhibitor 0% and Pf growth 48h -8%.
CC(=O)Nc1ccc(S(=O)(=O)Oc2cccc(N3C(=O)C4CCCCC4C3=O)c2)cc1 (configuration not stated) was read as Pf growth 96h 89%, HCMV antiviral -12, HCV inhibitor 22% and Pf growth 48h 13µM*.
CCN(CC)CCCNC(=S)N(Cc1ccco1)Cc1cc2cc3c(cc2[nH]c1=O)OCCO3 was read as Pf growth 96h -94%, HCMV antiviral 9, HCV inhibitor -9% and Pf growth 48h -5%.
Screening CC(C)(C)NCC(O)COc1ccccc1C(=O)CCc1ccccc1 (configuration not stated) returned Pf growth 96h inconclusive, HCMV antiviral inconclusive and HCV inhibitor -20%.
`Cc1nn(C(=O)c2cccc([N+](=O)[O-])c2C)c(C)c1S(=O)(=O)N1CCCCCC1` gave HCMV antiviral 22.
